The sample as a whole holds a higher share of hits than the screen did.
PD-1 reversal: reversal of PD-1 mediated T-cell inhibition; activation, % (no concentration beside the values); primary human CD4 T cells, PD-L1 beads, CellTiter-Glo 96 h; 29,000 tested, under 10 active; AID 2316; call rule not given here;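 also: 0% = median vehicle wells and 100% = positive control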
STK33 kin inh: blocks human STK33 kinase activity; inhibition, % at 12.5 µM; actives 0.44% (n = 27,000); Q9BYT3; ADP-Glo luminescence, MBP substrate; in the data active = inhibition above about 20%; inconclusive = no clear call, values can overlap the other calls
Target sequence (Q9BYT3 whole entry, looked up): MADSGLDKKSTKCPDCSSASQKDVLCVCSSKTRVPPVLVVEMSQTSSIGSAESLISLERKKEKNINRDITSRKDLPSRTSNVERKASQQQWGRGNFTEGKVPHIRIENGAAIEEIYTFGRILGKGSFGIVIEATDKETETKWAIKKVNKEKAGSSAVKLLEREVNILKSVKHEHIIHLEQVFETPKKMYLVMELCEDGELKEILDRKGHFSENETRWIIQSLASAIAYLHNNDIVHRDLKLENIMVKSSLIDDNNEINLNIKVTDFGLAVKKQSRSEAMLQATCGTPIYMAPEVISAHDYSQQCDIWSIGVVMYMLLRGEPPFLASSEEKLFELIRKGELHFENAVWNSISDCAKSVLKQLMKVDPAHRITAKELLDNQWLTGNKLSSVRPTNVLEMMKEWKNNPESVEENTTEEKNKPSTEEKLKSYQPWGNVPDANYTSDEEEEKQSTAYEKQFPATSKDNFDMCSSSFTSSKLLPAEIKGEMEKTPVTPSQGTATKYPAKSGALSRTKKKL
NOMO-1 viab: STK33 inhibitor candidate reducing NOMO-1 cell viability | inhibition, % (test concentration not listed) | NOMO-1 AML viability, CellTiter-Glo luminescence, 72 h | actives 7.5% (n = 37,000) | AID 2330; in the data active = inhibition above about 80%; inconclusive = no clear call, values can overlap the other calls
An asterisk follows results filed as active; ? = inconclusive; · = not tested or not shown.

SMILES	PD-1 reversal	STK33 kin inh	NOMO-1 viab
C[C@H]1CN([C@@H](C)CO)C(=O)Cc2cc(NC(=O)Nc3cccc4ccccc34)ccc2O[C@@H]1CN(C)Cc1ccc(C(=O)Nc2ccccc2N)cc1	-1.3	·	28.6
C[C@H](CO)N1C[C@H](C)[C@@H](CN(C)Cc2ccc(C(=O)Nc3ccccc3N)cc2)Oc2c(NC(=O)c3nc4ccccc4s3)cccc2C1=O	-1.1	·	110.3*
CC(C)c1ccc(NCC(O)CSc2ccccc2)cc1 (stereo not given)	-0.6	·	109.9*
C=CCNC(=O)[C@H]1[C@@H]2C(=O)O[C@@H](c3ccccc3)[C@@H](c3ccccc3)N2[C@@H](c2ccc(OCCO)cc2)[C@]12C(=O)Nc1ccc(C#CCNC(N)=O)cc12	·	13.6	·
COc1cc2c(cc1OC)CN(C(=O)CSc1ncnc3sc(C)c(C)c13)CC2	1.5	0.6	-17.9
CS(=O)(=O)N(CC(=O)Nc1cccnc1)c1cccc(F)c1	0.5	-3.9	8.6
CCOC(=O)CSc1sc(C(=O)OCC)c2c1S(=O)(=O)N(C)c1ccccc1-2	0.3	·	120.1*
Cc1ccc(S(=O)(=O)N(C)CC(=O)Nc2ccccc2C(N)=O)cc1	·	-1.4	-9.7
Cc1ccnc(NC(c2cccc(Cl)c2)c2ccc3ccc(C)nc3c2O)c1 (stereo not given)	·	1.1	117.9*
CC(=O)Nc1sc2c(c1SC#N)CCCC2	-7.7	·	72.3
C[C@@H]1CN([C@@H](C)CO)C(=O)c2cc(NC(=O)NC3CCCCC3)ccc2O[C@@H]1CN(C)Cc1ccc(Cl)c(Cl)c1	-0.9	0.4	22.1
C=C1C(=O)O[C@@H]2C=C(C)[C@@H]3CC[C@@](C)(O)[C@@H]3C[C@H]12	-0.1	1.4	37.9
C=C(C)C(=O)O[C@H]1C[C@@]2(C)OC(=CC2=O)/C(COC(C)=O)=C\[C@H]2OC(=O)C(=C)C12 (stereo not given in full)	-12.8	1.2	119.8*
COC(=O)c1c(NC(=O)C2CC(=O)NN2Cc2ccccc2)sc2c1CCC(C)C2 (stereo not given)	-5.6	6.5	108.9*
C[C@@H]1CCCCO[C@@H](CN(C)Cc2ccc3c(c2)OCO3)[C@@H](C)CN([C@H](C)CO)C(=O)c2cc(NC(=O)Nc3ccc(F)cc3)ccc2O1	1.0	0.2	16.1
C[C@H](CO)N1C[C@H](C)[C@@H](CN(C)Cc2ccc(Oc3ccccc3)cc2)Oc2c(NC(=O)c3nc4ccccc4s3)cccc2C1=O	-2.4	·	86.7*
CCn1c(SCC(=O)Nc2cc(C)c(Cl)cc2OC)nnc1-c1cccs1	·	-0.8	-5.1
Nc1cc(N)nc(SCC(=O)Nc2ccc3ccccc3c2)n1	·	-1.6	4.6
C[C@@H]1CN([C@H](C)CO)C(=O)Cc2cc(NC(=O)Nc3ccc(C(F)(F)F)cc3)ccc2O[C@@H]1CN(C)Cc1ccccc1	-3.2	3.6	118.2*
Cc1ccc(C(=O)OC(c2ccccc2)c2nccc3ccccc23)cc1 (stereo not given)	-0.1	·	37.9
Cc1c(Cl)cccc1NC(=O)CSc1nnc(-c2ccc(Cl)c(Cl)c2)n1C	·	1.5	32.5
Cc1cc(O)c(C=O)c2c1C(=O)Oc1c(C)c(O)c3c(c1O2)C(O)OC3=O (stereo not given)	·	58.8*	-1.5
C[C@@H]1CN([C@H](C)CO)C(=O)Cc2cc(NS(=O)(=O)c3cccs3)ccc2O[C@H]1CN(C)Cc1ccc(C(=O)Nc2ccccc2N)cc1	-0.2	·	71.0
CC(=O)Nc1ccc(C(=O)CSc2nc3ccccc3n2C)cc1	-1.6	-0.7	1.0
C[C@@H]1CN([C@H](C)CO)C(=O)c2cccc(NC(=O)CCCCCC(=O)Nc3ccccc3N)c2O[C@@H]1CN(C)C	1.1	·	28.8
SMILES	PD-1 reversal	STK33 kin inh	NOMO-1 viab
C[C@@H]1CN([C@H](C)CO)C(=O)c2cc(NC(=O)Nc3ccc(C(F)(F)F)cc3)ccc2O[C@@H]1CN(C)CC1CC1	·	·	27.3
Cc1cccc(NC(=O)CSc2nc3ncnc(N)c3[nH]2)c1	2.4	5.4	8.6
COc1ccc(CN(C)C[C@H]2Oc3ccc(NS(=O)(=O)c4ccccc4)cc3C(=O)N([C@@H](C)CO)C[C@@H]2C)cc1	-4.3	0.5	10.6
Nc1nonc1-c1nc2ccccc2n1CC(=O)Nc1cccc(Cl)c1Cl	·	1.7	118.9*
CC(=O)N/C(=C\c1ccc2ccccc2c1)C(=O)O	0.9	·	0.2
O=C(O)CC(c1ccc(F)cc1)c1ccco1 (stereo not given)	1.4	0.5	11.2
O=C(Nc1ccccc1C(=O)O)c1cccc(S(=O)(=O)Nc2ccccc2)c1	·	-1.6	·
O=c1c(C=Nc2ccccc2)c(Nc2ccccc2)[nH]n1-c1ccccc1	4.5	0.9	102.1*
O=C(CSc1n[nH]c(-c2ccc(Cl)cc2)n1)Nc1ccccc1Cl	-7.4	7.6	44.1
COc1ccc(/C=C/C(=O)NCc2ccccc2)cc1	-0.3	·	-2.8
C[C@@H]1CN([C@@H](C)CO)C(=O)Cc2cc(NS(=O)(=O)c3ccccc3)ccc2O[C@@H]1CN(C)Cc1ccc(Cl)c(Cl)c1	-4.2	1.6	62.3
Cc1ccc(C2=NNC(=O)C(c3cn(CCC#N)c4ccccc34)C2)cc1 (stereo not given)	-2.3	6.3	20.8
COc1ccc(-n2c(CC#N)nnc2SCc2c(C)c(C)c(C)c(C)c2C)cc1	-0.2	·	101.7*
COCCCNC(=O)c1cc(-c2ccccn2)nc2ccc(Br)cc12	·	7.5	7.7
O=C(Cn1cnc2scc(-c3cccc([N+](=O)[O-])c3)c2c1=O)Nc1ccc(Cl)cc1	-1.7	-2.9	15.9
O=C1c2cccc3cccc(c23)C(=O)N1OS(=O)(=O)c1cccc2cccnc12	3.2	4.1	23.4
C[C@H](CO)N1C[C@H](C)[C@H](CN(C)Cc2ccc(Cl)c(Cl)c2)Oc2c(NC(=O)Nc3cccc4ccccc34)cccc2C1=O	-4.6	·	106.5*
CCCn1c2ccccc2c2nnc(SCC(=O)O)nc21	·	-1.3	9.2
C[C@@H]1CN([C@@H](C)CO)C(=O)Cc2cc(NC(=O)Cc3cn(C)c4ccccc34)ccc2O[C@@H]1CN(C)C(=O)Nc1ccc(C(F)(F)F)cc1	-1.4	0.2	45.9
CCC(C)C(=O)OCC1(c2ccc(C)cc2OC(=O)C(C)C)CO1 (stereo not given)	-9.0	-4.6	117.7*
Cn1c(SCC(=O)Nc2ccccc2)nc2sc3c(c2c1=O)CCC3	-2.1	-2.9	20.5
CCCC1=NN(C(=O)C(C)(C)C)C(=O)C1Cc1c(F)cccc1Cl (stereo not given)	-0.3	·	?
Cc1ccc2oc(C(=O)Nc3sc4c(c3C(=O)NC3CCS(=O)(=O)C3)CCC4)c(C)c2c1 (stereo not given)	-10.9	4.5	105.8*
C[C@@H]1CN([C@@H](C)CO)C(=O)c2cc(NS(=O)(=O)c3ccc(F)cc3)ccc2O[C@H]1CN(C)Cc1ccc(C(=O)Nc2ccccc2N)cc1	0.0	·	?
C[C@@H]1CN([C@H](C)CO)C(=O)Cc2cc(NC(=O)Nc3ccc(C(F)(F)F)cc3)ccc2O[C@H]1CN(C)S(=O)(=O)c1ccc(Cl)cc1	-5.3	3.2	117.0*
C[C@@H]1CN([C@@H](C)CO)C(=O)c2cccc(N(C)C)c2O[C@H]1CN(C)Cc1ccc(Cl)c(Cl)c1	·	·	97.3*

Screens deposited in PubChem BioAssay by Broad Institute.
